PubChem BioAssay AID360 (National Center for Advancing Translational Sciences (NCATS), 2006)
Screen size: about 48,000 compounds; about 550 (1.1%) were called active. Roughly 4% stayed inconclusive and do not appear here. No stated cut-off is given here; in the data, active means potency below about 15 µM; inconclusive means mostly about 16 µM to 33 µM; inactive means weaker than that. What follows is part of a selection rich in actives, with near analogues and random picks from the rest.

target: Lysosomal acid glucosylceramidase (Homo sapiens) (UniProt P04062); experiment: Glucocerebrosidase; conditions: purified enzyme, resorufin glucoside fluorescence (screen aimed at inhibitors), 20 min;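 further: the screen sought inhibitors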
Sequence (P04062 whole entry, looked up): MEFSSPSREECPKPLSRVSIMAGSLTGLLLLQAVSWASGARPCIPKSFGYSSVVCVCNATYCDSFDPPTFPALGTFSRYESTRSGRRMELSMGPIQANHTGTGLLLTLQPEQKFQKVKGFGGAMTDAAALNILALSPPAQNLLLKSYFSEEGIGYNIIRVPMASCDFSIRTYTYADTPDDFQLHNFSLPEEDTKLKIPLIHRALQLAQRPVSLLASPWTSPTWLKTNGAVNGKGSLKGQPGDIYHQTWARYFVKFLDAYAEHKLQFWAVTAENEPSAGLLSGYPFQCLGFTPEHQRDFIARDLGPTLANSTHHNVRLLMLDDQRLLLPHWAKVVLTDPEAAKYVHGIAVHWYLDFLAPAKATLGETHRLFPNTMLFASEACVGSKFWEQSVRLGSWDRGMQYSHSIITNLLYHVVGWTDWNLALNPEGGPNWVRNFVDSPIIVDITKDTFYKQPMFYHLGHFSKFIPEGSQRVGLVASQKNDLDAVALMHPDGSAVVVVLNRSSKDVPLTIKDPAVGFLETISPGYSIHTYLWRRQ
Description: NCGC Assay Overview: Beta-glucocerebrosidase catalyzes the hydrolysis of beta-glucocerebroside to glucose and ceramide. The inherited deficiency of beta-glucocerebrosidase results in Gaucher disease, which is characterized by a wide variety of symptoms including hepatosplenomegaly, anemia, thrombocytopenia, bony lesions and bone marrow infiltration with characteristic storage cells, known as Gaucher cells. There are also forms of the disorder affecting the central nervous system. Patients with the same genotypes can manifest with diverse clinical presentations and it is believed that improper folding and trafficking of beta-glucocerbrosidase may contribute to the phenotypes observed. Low molecular weight molecules, acting as chaperones, may potentially restore trafficking of misfolded beta-glucocerebrosidase from the endoplasmic reticulum to the lysosomes, thereby enhancing functional lysosomal beta-glucocerebrosidase activity. Using normal beta-glucocerebrosidase, an assay was developed to screen for small molecule inhibitors that could potentially act as molecular chaperones on the mutant forms [developed with NIH investigator Dr. Ellen Sidransky's laboratory]. Two pro-fluorescent substrates were chosen for two screens against a small molecule library. One beta-glucocerebrosidase assay used Resorufin beta-D-Glucopyranoside (Marker Gene Technology Inc.), generating a red fluorescent product. The second assay used Fluorescein di-beta-D-Glucopyranoside, generating a blue fluorescent product. […] The IC50 values of Conduritol B Epoxide, a known glucocerebrosidase inhibitor, were determined to be 87.5 uM and 117 uM, respectively. The use of two difference pro-fluorescent substrates in the screens helped to eliminate false positives. All compounds were screened in a titration series resulting in AC50s (e.g., IC50s or EC50s).
NCGC Assay Protocol Summary: Both enzyme and substrate were diluted in buffer composed of 50mM citric acid/KH2PO4, 10mM sodium taurocholate and 0.01% tween-20 at pH 5.9. The final concentration of the enzyme was 0.2 nM in both assays. The compound library was titrated in 7 to 15 concentrations for the primary screens with a final concentration ranging from 0.6 nM to 50 uM. This particular assay protocol is for the "red" substrate, and it was performed in 1536-well plate format as follows: Red fluorescence substrate assay: 2 uL enzyme 23 nL compound 1 uL substrate (final concentration of 30 uM) Incubate at room temperature (RT) for 20 minutes Read the plate in Viewlux plate reader (Ex=548(7) and Em=600(10)).
Potency means the concentration at half of the fitted maximal effect.

Row | SMILES | Potency
1 | CC(C)c1ccc(O)c(CN2CCN(c3ccccc3)CC2)c1 | 10.2 µM (active)
2 | Fc1ccc(N2CCN(Cc3ccc4c(c3)OCO4)CC2)cc1 | > 76.9 µM (inactive)
3 | O=C(c1cc(-c2ccncc2)nc2ccccc12)N1CCC2(CC1)OCCO2 | > 76.9 µM (inactive)
4 | CC(=NCC1CCCO1)c1c(O)n(-c2ccccc2)c(=O)[nH]c1=O (stereo not given) | > 76.9 µM (inactive)
5 | CC(=O)c1c(O)n(C2CCCCCC2)c(=O)[nH]c1=O | > 76.9 µM (inactive)
